Shown are actives, neighbours in structure and some others; about 2% of the full set was active somewhere.
EP2 antag: EP2 receptor (human) inhibition. 260,000 tested, 0.52% active. inhibition, % at 25 µM. C6 glioma cells expressing human EP2, cAMP TR-FRET; cells stimulated with saturating PGE2. P43116;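 active means percent inhibition above 40 after rounding to a whole number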;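 further: rat C6 glioma host cells with rolipram phosphodiesterase inhibitor present; the protocol text gives 20 µM as final concentration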
Target sequence (P43116 whole entry, looked up): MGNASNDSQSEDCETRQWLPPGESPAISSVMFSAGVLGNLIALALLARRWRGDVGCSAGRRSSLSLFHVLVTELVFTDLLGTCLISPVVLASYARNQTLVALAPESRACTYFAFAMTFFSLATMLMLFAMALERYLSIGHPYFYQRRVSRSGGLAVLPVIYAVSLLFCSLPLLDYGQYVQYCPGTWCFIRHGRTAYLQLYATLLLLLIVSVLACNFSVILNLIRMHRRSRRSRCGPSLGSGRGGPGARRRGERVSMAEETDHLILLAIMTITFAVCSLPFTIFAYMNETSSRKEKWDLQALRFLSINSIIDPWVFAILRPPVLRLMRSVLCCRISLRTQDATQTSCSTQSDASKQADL
EP2 mod: modulators of human EP2 prostaglandin E2 receptor. P43116. EP2-expressing cells, cAMP HTRF FRET, PGE2 co-stimulation. induction, % at 25 µM. 260,000 tested, 0.83% active. AID 940;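 active means compounds whose cAMP rise, as percent of the full-agonist control response, exceeds 60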;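 further: rat C6 glioma line stably carrying human EP2 under a CMV promoter; the protocol text gives 20 µM as final concentration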
CHT block: human CHT choline transport inhibition; CHT-expressing cells, membrane potential dye, choline response; hits give low values; B-score at 10 µM; 310,000 tested, 0.86% active;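 active means B-score over 3 SD under the library average, and starting fluorescence ratio not unusually high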;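 further: choline stimulus applied at its EC90 after an EC20 pre-addition; B-score computed on integrated fluorescence ratio after choline addition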
CHT allo act: human CHT allosteric activation; CHT-expressing cells, membrane potential dye, choline EC20; hits give high values; LV-AA mutant CHT in HEK293 cells; B-score at 10 µM; 310,000 tested, 0.49% active;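 active means initial fluorescence not abnormally high and integrated response B-score, plate-corrected, over 3 SD above library mean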
EP2 cAMP induct: EP2 receptor cAMP induction, counter-screens negative; shares compounds with EP2 mod; C6 glioma EP2 cells, cAMP HTRF induction; plus low (about EC15) PGE2 agonist; calls only at 20 µM (by protocol); 1,300 tested, 47% active; AID 1080;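 active means cAMP induction above 50% in the main assay while under 30% in all four parallel counter assays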;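 further: rat C6 glioma cells stably expressing human EP2 receptor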
Hits are given with their value; ! = not active in a repeat.

CC(C)N(Cc1ccc(C(=O)N2CCC3(CC2)NC(=O)c2cccnc2N3C)o1)C(C)C was read as EP2 antag inactive and EP2 mod inactive.
Screening Oc1ccc(-c2nc3ccc(Cl)cn3c2NCC2CCCO2)cc1 (stereo unspecified) returned EP2 antag inactive and EP2 mod inactive.
For CC(=O)CSc1nc2c(c(=O)[nH]c(=O)n2C)n1CC(O)COc1ccccc1C (stereo unspecified) the results were EP2 antag inactive and EP2 mod inactive.
Screening CCCC(c1nnnn1C1CCCC1)N(Cc1cc2cc(C)cc(C)c2[nH]c1=O)C1CCCCC1 (stereo unspecified) returned EP2 antag inactive and EP2 mod inactive.
`O=C1c2ccccc2OC2(C=Cc3ccccc3O2)N1Cc1ccccc1` (stereo unspecified) gave EP2 mod 76.5, CHT block inactive, CHT allo act inactive and EP2 cAMP induct active.
`Cc1ccc(-n2nc3c(=S)[nH]nc(C)c3c2C)cc1` gave EP2 mod 81.3, CHT block inactive, CHT allo act inactive and EP2 cAMP induct inactive.
Screening CC1CCc2c(sc3nc(C(C)C)n4c(SCC(N)=O)nnc4c23)C1 (stereo unspecified) returned EP2 antag inactive and EP2 mod inactive.
Cc1ccccc1CN(C)CC(=O)Nc1ccccc1Oc1ccccc1 was read as EP2 antag inactive, EP2 mod 67.7, CHT block inactive, CHT allo act inactive and EP2 cAMP induct active.
`NC(=O)CSc1nc(-c2ccccc2)c(-c2ccccc2)o1` gave EP2 antag inactive, EP2 mod 67.1, CHT block inactive, CHT allo act inactive and EP2 cAMP induct active.
`Oc1ccc(Nc2ccnc3cc(Cl)ccc23)cc1` gave EP2 antag inactive, EP2 mod inactive, CHT block inactive and CHT allo act inactive.
For Cc1ccc(-n2c(SCC(=O)NC(C)(C)C)nnc2-c2ccoc2C)cc1 the results were EP2 antag inactive and EP2 mod inactive.
For Cc1nn(Cc2c(Cl)cccc2Cl)c(C)c1C(=O)NCc1ccc(C)n1C the results were EP2 antag inactive, EP2 mod 74.7, CHT block inactive, CHT allo act inactive and EP2 cAMP induct inactive.
O=C(N/N=C/c1cccc(F)c1)NC1CCCCC1 was read as EP2 antag inactive, EP2 mod 85, CHT block inactive, CHT allo act inactive and EP2 cAMP induct active.
Screening CCc1ccccc1N(CC(=O)NCc1ccc2c(c1)OCO2)S(C)(=O)=O returned EP2 antag inactive and EP2 mod inactive.
Cc1cc(C)cc(-c2nnc(SCC(=O)N3CCCC3)o2)c1 was read as EP2 antag inactive and EP2 mod inactive.
For Cc1cc(O)c(C=O)c2c1C(=O)Oc1c(C)c(O)c3c(c1O2)C(O)OC3=O (stereo unspecified) the results were EP2 antag inactive, EP2 mod inactive and EP2 cAMP induct inactive.
`Cc1ccc(OCC(=O)Oc2ccc(C(C)C)cc2)cc1` gave CHT block inactive and CHT allo act inactive.
`O=C(NC1(c2cccc(F)c2)CCCC1)c1cnsc1` gave EP2 antag inactive and EP2 mod inactive.
For CCOC(=O)c1c(NC(=O)c2cccs2)sc2c1CCN(C(=O)OCC)C2 the results were EP2 antag inactive, EP2 mod inactive, CHT block inactive, CHT allo act inactive and EP2 cAMP induct active.
`CC(=N)c1c(O)c2ccccc2oc1=O` gave EP2 antag inactive, EP2 mod inactive, CHT block inactive and CHT allo act inactive.
`C#CCSc1nc(Cc2ccc(Cl)cc2)nc2ccccc12` gave EP2 antag inactive, EP2 mod 66.9, CHT block inactive, CHT allo act inactive and EP2 cAMP induct active.
Cc1ccc2c(c1)N(S(=O)(=O)c1ccc(F)cc1)C(C(C)(C)C)CO2 (stereo unspecified) was read as EP2 antag inactive, EP2 mod 77.2, CHT block inactive, CHT allo act inactive and EP2 cAMP induct active.
Screening S=c1[nH]nc(CSc2nc3ccccc3s2)n1Cc1ccccc1 returned EP2 antag inactive, EP2 mod inactive, CHT block inactive, CHT allo act inactive and EP2 cAMP induct inactive.
For CCn1c(COc2ccccc2)nc2ccccc21 the results were EP2 antag inactive, EP2 mod inactive, CHT block inactive and CHT allo act inactive.
Screening CC1(c2ccccc2)CC(C)(C)N(C(=O)C2CCCO2)c2ccccc21 (stereo unspecified) returned EP2 antag inactive, EP2 mod 68.9, CHT block inactive, CHT allo act inactive and EP2 cAMP induct active.
Screening N#CCSc1nc2c(c(C3CC=CCC3)c1C#N)CCC2 (stereo unspecified) returned EP2 antag inactive, EP2 mod 77.8, CHT block inactive, CHT allo act inactive and EP2 cAMP induct active.
Screening CCNc1nc(NCC)nc(SCCOc2ccc(C)cc2)n1 returned EP2 antag inactive, EP2 mod 82.1, CHT block inactive, CHT allo act inactive and EP2 cAMP induct active.
`CCOC(=O)c1sc(NC(=O)CN2C(=O)c3cccc4cccc(c34)C2=O)nc1C` gave EP2 antag inactive, EP2 mod 66.1, CHT block inactive, CHT allo act inactive and EP2 cAMP induct inactive.
Screening O=C(Nc1ccccc1-c1ccccc1)c1ccc(Br)o1 returned EP2 antag inactive, EP2 mod inactive, CHT block inactive, CHT allo act inactive and EP2 cAMP induct inactive.
Cc1cc(N2CCCCC2)nc2ccccc12 was read as EP2 antag inactive, EP2 mod inactive, CHT block inactive and CHT allo act inactive.
CCN(c1ccccc1)S(=O)(=O)c1cc2c(cc1C)N(C)CCO2 was read as CHT block inactive and CHT allo act inactive.
Screening Cc1ccc(C(=O)c2ccsc2NC(=O)CN2CCOCC2)cc1 returned EP2 antag inactive and EP2 mod inactive.
`COc1ccc(-c2nnc(SCC#N)n2C)cc1` gave EP2 antag inactive and EP2 mod inactive.
`CCCCNc1nc(N(C)c2ccccc2)nc(-n2ccnc2)n1` gave EP2 antag inactive, EP2 mod 77.3, CHT block inactive, CHT allo act inactive and EP2 cAMP induct active.
C=CCOc1ccccc1NC(=O)c1cccc(-n2cnnc2)c1 was read as EP2 antag inactive and EP2 mod inactive.
`Cc1ccc(C2CC2c2n[nH]c(=S)n2-c2ccc(Cl)cc2)cc1` (stereo unspecified) gave EP2 antag inactive, EP2 mod inactive, CHT block inactive, CHT allo act inactive and EP2 cAMP induct inactive.
Screening CCCCOc1ccccc1NC(=O)c1scc2c1OCCO2 returned EP2 antag inactive, EP2 mod 87.2 and EP2 cAMP induct active.
Screening Cc1ccnc2ccc(P(=O)(c3ccccc3)c3ccccc3)cc12 returned EP2 antag inactive and EP2 mod inactive.

Source: PubChem BioAssay (several laboratories)
